# Rows were chosen to be rich in hits. Some 21% of all compounds tested hit in one or more screens of this group.
# IL1B secr inh = qHTS for Inhibitors of Inflammasome Signaling: IL-1-beta AlphaLISA Primary Screen; actives 4.7% (n = 360,000); THP-1 LPS/ATP IL-1B secretion, AlphaLISA, 16 h; hits give low values; AID 743279, 2014; activity change, % at 57.5 µM; in the data active = activity change below about -50%; inconclusive = mostly about -30% to -49%
#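 THP-1 cells pretreated 1 hr with compounds (up to 57.5 uM final), then stimulated with LPS (250 ng/mL final) plus ATP (1.25 mM final); secreted IL-1B measured by AlphaLISA after 16 hr, decreased signal indicating inhibition.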
# TDP1 cell noCPT = qHTS for Inhibitors of human tyrosyl-DNA phosphodiesterase 1 (TDP1): qHTS in cells in absence of CPT; Potency, µM (titrated, usually from 46.2 µM), without a hit: at the top dose activity change, negative = growth inhibition, actives largely listed as inhibitors; DT40 Tdp1-/- hTDP1 cells, no CPT, ATP luminescence, 48 h; actives 15% (n = 420,000); also: potency is read from the fitted curve at half-maximal effect; nearly all actives have a fitted effect of over 55% in size
#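 Growth kinetics read by CellTiter-Glo luminescence after ≥48 hr at 37 °C. Cells: DT40 Tdp1-/- stably carrying human TDP1, 400 per well, compound exposure in the absence of CPT (DMSO vehicle).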
# RORgamma inh = qHTS for inhibitors of ROR gamma transcriptional activity. Drosophila S2 Gal4-RORgamma UAS-luciferase reporter, 20 h. AID 2551, 2010. actives 5.4% (n = 310,000). Nuclear receptor ROR-gamma (Mus musculus), P51450. Potency, µM (top dose mostly 53.6 µM), for inactives: at the highest dose activity change, negative = inhibition, most hits filed as inhibitors; also: potency is read from the fitted curve at half-maximal effect; nearly all actives have a fitted effect of over 60% in size
# Target sequence (P51450 whole entry, looked up, the tested form may be a part): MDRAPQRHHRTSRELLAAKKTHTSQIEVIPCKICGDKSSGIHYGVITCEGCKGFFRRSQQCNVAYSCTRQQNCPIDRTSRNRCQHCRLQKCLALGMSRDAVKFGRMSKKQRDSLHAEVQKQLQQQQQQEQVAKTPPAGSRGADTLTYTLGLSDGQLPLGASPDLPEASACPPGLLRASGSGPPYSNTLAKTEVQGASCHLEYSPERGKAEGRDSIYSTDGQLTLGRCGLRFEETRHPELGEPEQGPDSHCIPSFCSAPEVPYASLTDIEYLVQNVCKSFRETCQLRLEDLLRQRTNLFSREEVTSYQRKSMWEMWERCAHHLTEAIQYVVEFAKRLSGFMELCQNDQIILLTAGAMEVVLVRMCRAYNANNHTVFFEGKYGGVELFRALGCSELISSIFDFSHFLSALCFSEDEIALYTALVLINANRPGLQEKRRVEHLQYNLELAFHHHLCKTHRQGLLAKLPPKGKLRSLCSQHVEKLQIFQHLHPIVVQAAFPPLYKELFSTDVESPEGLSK
#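 Drosophila S2 cells stably expressing Gal4-DBD/mouse RORγ fusion under metallothionein promoter plus UAS-luciferase; compound 1 h, then 700 uM CuSO4 induction for 20 h at ambient temperature; inhibition read as reduced luminescence.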
# TDP1 cell CPT = qHTS for Inhibitors of human tyrosyl-DNA phosphodiesterase 1 (TDP1): qHTS in cells in presence of CPT; chicken DT40 Tdp1-/-;hTDP1 cells + 20 nM CPT, ATP luminescence, 48 h; Potency, µM (top dose mostly 46.2 µM), for the others: at the top dose activity change, negative = growth inhibition, hits mostly inhibitors; actives 12% (n = 420,000); AID 686979, 2013; also: potency is read from the fitted curve at half-maximal effect; nearly all actives have a fitted effect of over 55% in size
#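 Chicken DT40 Tdp1-/- cells stably complemented with human TDP1 were seeded at 400 cells/well in medium containing 20 nM camptothecin, exposed to pin-transferred compounds, and grown at 37 °C for at least 48 hr. Viability was read as ATP luminescence.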
# VP16 counter = VP16 counterscreen qHTS for inhibitors of ROR gamma transcriptional activity; actives 3.5% (n = 310,000); Potency, µM (titrated, usually from 53.6 µM), for inactives: at the top dose activity, negative = inhibition, most hits filed as inhibitors; Drosophila S2 Gal4-VP16 UAS-luciferase, luminescence, 20 h;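 also: Gal4-VP16 expression switched on by copper sulfate through the metallothionein promoter; potency is read from the fitted curve at half-maximal effect; nearly all actives have a fitted effect of over 50% in size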
# ELG1 repair inh = qHTS screen for small molecules that inhibit ELG1-dependent DNA repair in human embryonic kidney (HEK293T) cells expressing luciferase-tagged ELG1. actives 2.3% (n = 330,000). Potency, µM (titrated, usually from 46.1 µM), for inactives: at the highest dose activity change, negative = inhibition, most hits filed as inhibitors. HEK293T ELG1-luciferase reporter, luminescence, 16 h; DNA damage induced by 5-fluorouridine; also: potency is read from the fitted curve at half-maximal effect; nearly all actives have a fitted effect of over 55% in size
#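 Quantitative HTS, concentration-response format. 2,000 cells/well co-treated with 5-fluorouridine and compound, 16 hr in 5% CO2 at 37 °C; ONE-Glo luminescence read after 30 min.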
# Starred values were filed as active, the others as inactive; i = inactive; ? = inconclusive; · = no result given; [ ] = dose if it differs, or a comment. Unless noted, calls follow the shape of the dose curve; as a rule, active = well fitted curve in the direction sought with a large enough effect; inconclusive = small, poorly fitted or top-dose-only effect, or another doubt; inactive = no such curve, though single readings can be large; an effect the other way counts as inactive or inconclusive. % is scaled to controls: 0 for no effect and ±100 for the full control effect.
SMILES,IL1B secr inh,TDP1 cell noCPT,RORgamma inh,TDP1 cell CPT,VP16 counter,ELG1 repair inh
Cc1c(Cl)cccc1NC(=O)CCS(=O)(=O)c1ccc2c(c1)CC(=O)N2C,·,-20.1%,·,-18.1%,·,·
O=C(Nc1ccc(-c2csc(Nc3ccccc3)n2)cc1)c1ccccc1,35.1,20.6µM*,21.6%,25.9µM*,7.9%,-22.9%
CCOC(=O)Cn1nnnc1C(C(C)C)N(Cc1cc2c(C)cc(C)cc2[nH]c1=O)C1CCCC1 (centres undefined),?,20.6µM*,27.7%,23.1µM*,-8.0%,18.4µM*
CCN(C[C@H]1N[C@@](Cc2ccccc2)(C(=O)OC)[C@H]2C(=O)N(Cc3ccccc3)C(=O)[C@@H]12)C(=O)COc1ccccc1,-20.5,18.4µM*,·,20.6µM*,·,4.5%
Cc1ccccc1NC(=O)C1CCN(C(=O)c2ccc(F)cc2)CC1,·,-1.1%,·,-4.0%,·,·
N#Cc1ccc(OS(=O)(=O)c2ccc(-c3ccon3)s2)cc1,?,?,?,11.6µM*,?,3.1%
CCOC(=O)c1cc(S(=O)(=O)N2CCN(c3ccc(F)cc3)CC2)[nH]n1,·,18.4µM*,·,16.4µM*,·,·
CCn1cc(CCCC(=O)NCc2cccc(OC)c2)c2ccccc21,?,?,-16.6%,?,-8.5%,0.0%
COc1ccc(Nc2c[nH]c(=O)[nH]c2=O)cc1,0.9,-12.5%,·,-11.7%,·,·
O=C(N/N=C\C=C\c1ccc2c(c1)OCO2)c1cccnc1,-0.9,?,5.62µM*,?,11.2µM*,?
CC1CCCCC1NC(=O)/C(C#N)=C/c1ccc2c(c1)OCCO2 (centres undefined),-101.7*,?,36.9%,?,-19.7%,1.7%
O=C(C[C@H]1CC[C@@H]2[C@H](COC[C@H](O)CN2Cc2cccc(C(F)(F)F)c2)O1)NCCc1ccccc1,-16.2,13µM*,·,20.6µM*,·,·
N/C(COc1ccc(Cl)cc1Cl)=N\O,-13.0,-9.0%,?,1.8%,-0.6%,?
CCOC(=O)C1CCCN(CCC(=O)Nc2c(C(=O)OC)[nH]c3cc(OC)ccc23)C1 (centres undefined),19.1,-8.4%,0.7%[10 µM],0.9%,-2.6%,-2.5%
Cc1ccc(C(O)c2ncc(-c3ccc4ccccc4c3)[nH]2)c(C)c1 (centres undefined),-1.5,-27.7%,·,?,·,·
CSc1ccc(CCNC(=O)CN2C(=O)c3cccnc3Oc3ccc(C)cc32)cc1,-17.9,29.1µM*,-3.8%,?,-9.7%,-10.2%
COc1ccc(-c2nc3cnc(N(C)C)nc3n(C[C@H]3CCCO3)c2=O)cc1,·,22.7%,-15.8%,2.6%,0.5%,·
COc1ccc(Br)c2c1-c1nc(NC(=O)c3cccc(C)c3)sc1C2,·,23.1µM*,·,?,·,·
COc1ccc(NC(=O)CSc2nnc3n2CCCCC3)cc1OC,?,0.206µM*,·,1.9%,·,·
Nc1ccn([C@@H]2O[C@H](CNCc3ccc(C#CCCO)cc3)[C@@H](O)[C@H]2O)c(=O)n1,18.6,?,·,-3.8%,·,·
CCCOc1ccc(C(=O)N(Cc2cccs2)C2CCS(=O)(=O)C2)cc1 (centres undefined),i,?,42.5%,?,?,?
COc1cc(OC)cc(C2=Nn3c(nnc3-c3ccccc3O)SC2)c1,·,·,-1.9%,·,?,·
Cc1ccc(CNC(=O)CCn2cnc3ccccc3c2=O)cc1,·,0.1%,·,-2.9%,·,·
Cc1cc(Br)ccc1OCCOCCN1CCCC1,-12.3,?,-13.0%,?,0.0%,0.0%
O=C(Nc1ccc(F)cc1)c1cn(-c2ccccc2)nc1-c1ccncc1,-23.5,?,-22.1%,?,-2.6%,20.6µM*
SMILES,IL1B secr inh,TDP1 cell noCPT,RORgamma inh,TDP1 cell CPT,VP16 counter,ELG1 repair inh
O=C(Nc1ccc(SC(F)F)cc1)c1cc(-c2ccncc2)nc2ccccc12,-13.9,20.6µM*,·,?,·,?
COc1ccc(-c2cc(C(=O)NNC(=O)c3csc(N4CCOCC4)n3)c3ccccc3n2)cc1OC,-16.0,16.4µM*,·,20.6µM*,·,?
O=C(NCc1ccccc1Cl)c1ccccc1CCc1ccccc1,-14.6,16.4µM*,41.4%,?,-9.9%,-6.8%
C[C@@H]1OC(OC2CC[C@@]3(C)C(CC[C@@]4(C)C3CC=C3C5CC(C)(C)CC[C@]5(C(=O)OC5OCC(O)[C@@H](O)[C@@H]5OC5O[C@@H](C)[C@H](O[C@H]6OC(CO)C(O)C(O)C6O)C(O)C5O)C(O)C[C@@]34C)C2(C)C)C(O)C(O)[C@H]1OC1OCC(O)C(O)[C@H]1O (some centres undefined),·,?,-19.9%,14.6µM*,?,·
COc1ccc(C(=O)Nc2ccc(-c3nnc4n3CCCCC4)cc2)cc1OC,·,13µM*,·,13µM*,·,·
COc1cccc(-c2cc(C(=O)N/N=C/c3cccc(OC)c3OC)c3ccccc3n2)c1,-12.5,4.61µM*,·,20.6µM*,·,·
NC(=O)NC(=O)COC(=O)CCCSc1nc2ccccc2s1,80.1,18.0%,11.2µM*,-0.7%,8.91µM*,-15.9%
O=C(/C=C\c1ccc2c(c1)OCO2)CC1(O)C(=O)Nc2ccccc21 (centres undefined),-101.4*,?,0.5%,?,7.8%,2.2%
CC(=O)N1CCN(S(=O)(=O)c2cccc(C(=O)N3CCN(S(=O)(=O)c4c(C)c(C)cc(C)c4C)CC3)c2)CC1,-14.8,20.6µM*,·,?,·,·
Cc1ccc(CNC(=O)CCCn2nc(C)n3c(cc4sccc43)c2=O)cc1,·,-17.6%,·,-17.8%,·,·
Cc1cc(-c2ccccc2)cc(=O)[nH]1,-3.0,-2.5%,·,-1.0%,·,·
COc1cc(C#Cc2c(-c3cncn3C)n(C)c3ccc(-c4cnc(OC)nc4)cc23)cc(OC)c1,-58.3*,?,·,16.4µM*,·,?
COC(=O)c1sccc1S(=O)(=O)N1CCCC(N(C)CCc2ccccn2)C1 (centres undefined),15.7,-2.9%,14.7%,2.5%,-8.9%,5.4%
C/C(=N\NC(=O)CNC(=O)C(c1ccccc1)c1ccccc1)c1ccc(C(C)(C)C)cc1,7.4,16.4µM*,-10.0%,16.4µM*,?,18.0%

# Assay outcomes from PubChem.
